Experimental data from PubChem BioAssay AID2562 (National Center for Advancing Translational Sciences (NCATS), 2010).
Inconclusive results are not listed. Active and inactive are the calls of the source. Calls follow the shape of the dose curve; as a rule, active = well fitted curve in the direction sought with a large enough effect; inconclusive = small, poorly fitted or top-dose-only effect, or effect the other way, or another doubt; inactive = no such curve, though single readings can be large or run the other way.

What follows are compounds tested against Pyruvate kinase PKLR (Homo sapiens) (UniProt P30613) (assay: Secondary LDH Assay for Activators of Human Reticulocyte Pyruvate Kinase: for Probe SAR). Conditions: purified hPK-R, LDH-coupled NADH fluorescence kinetic; series mostly up to 58.4 µM.
Summary of the method: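 LDH-coupled kinetic readout of pyruvate formation: NADH (0.2 mM) fluorescence decline over 3-6 minutes gave initial rates. Reactions held 10 nM hPK-R, 1 uM LDH, 0.1 mM PEP and 4.0 mM ADP at pH 8.0; activation normalized to fructose-bis-phosphate-type EC100.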

Sequence of Pyruvate kinase PKLR (Homo sapiens) (P30613 whole entry, looked up): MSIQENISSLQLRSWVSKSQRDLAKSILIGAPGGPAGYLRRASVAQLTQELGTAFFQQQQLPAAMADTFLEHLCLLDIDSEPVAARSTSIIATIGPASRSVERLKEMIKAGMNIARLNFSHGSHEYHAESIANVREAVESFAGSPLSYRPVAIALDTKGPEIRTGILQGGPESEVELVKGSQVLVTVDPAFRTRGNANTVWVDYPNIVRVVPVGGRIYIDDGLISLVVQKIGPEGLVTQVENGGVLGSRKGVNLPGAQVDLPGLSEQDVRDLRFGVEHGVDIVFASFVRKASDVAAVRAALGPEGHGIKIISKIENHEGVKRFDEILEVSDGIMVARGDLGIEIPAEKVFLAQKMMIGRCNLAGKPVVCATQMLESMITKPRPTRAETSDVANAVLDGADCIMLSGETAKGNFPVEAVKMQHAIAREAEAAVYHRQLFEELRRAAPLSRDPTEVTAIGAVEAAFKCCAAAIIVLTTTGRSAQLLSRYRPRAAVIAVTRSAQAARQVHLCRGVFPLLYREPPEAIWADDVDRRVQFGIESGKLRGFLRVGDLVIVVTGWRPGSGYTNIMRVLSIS

Potency, inactive:
Cc1ccc(NS(=O)(=O)c2ccc3c(c2)CCCC(=O)N3)cc1C
O=C1c2ccccc2C(=O)N1c1cc(=O)c2ccccc2[nH]1
Cc1ccc(NS(=O)(=O)c2cccc(Cl)c2)cc1C
Cc1cccc(OC2=NS(=O)(=O)c3ccccc32)c1
Cc1ccc(NS(=O)(=O)c2cc3c(cc2C)OCC(=O)N3)cc1C
O=C1c2ccccc2C(=O)N1c1cccc2ccncc12
CC(=O)Nc1cccc(S(=O)(=O)Nc2ccc(C)c(C)c2)c1
Cc1ccc(NS(=O)(=O)c2ccc3[nH]c(=O)[nH]c3c2)cc1C
O=C1c2ccccc2C(=O)N1c1cccc2cnccc12
O=C1CCc2cc(S(=O)(=O)Nc3cccc(-c4ccccc4)c3)ccc2N1
Cc1ccc(NS(=O)(=O)c2cc3c(cc2Br)NC(=O)CO3)cc1C
Cc1ccc(NS(=O)(=O)c2ccc3c(c2)CCC(=O)N3)cc1
Cc1ccc(-c2nc3ccc(Cl)cn3c2Nc2ccccc2)o1
O=C1c2ccccc2C(=O)N1C1CCCCC1
COc1ccccc1N1C(=O)c2ccccc2C1=O
O=C1CCc2cc(S(=O)(=O)Nc3ccc(Cl)cc3)ccc2N1
Cc1ccc(NS(=O)(=O)c2cc3c(cc2-c2ccsc2)NC(=O)CO3)cc1C
O=C1c2ccccc2C(=O)N1c1ccc(Cl)cc1
